SMILES strings stand for the structures. Screen size: about 1,300 compounds; about 630 (48%) were called active. Cut-off read from the data, not from the text of the source: active = inhibition above about 6.5%; inactive = the rest. The set was probably picked from earlier hits. Only a selection was taken, and actives are over-represented in it overall.

Chain of Tyrosine-protein kinase ABL1 (Homo sapiens) + Ras and Rab interactor 1 (Homo sapiens) (P00519 whole entry, looked up): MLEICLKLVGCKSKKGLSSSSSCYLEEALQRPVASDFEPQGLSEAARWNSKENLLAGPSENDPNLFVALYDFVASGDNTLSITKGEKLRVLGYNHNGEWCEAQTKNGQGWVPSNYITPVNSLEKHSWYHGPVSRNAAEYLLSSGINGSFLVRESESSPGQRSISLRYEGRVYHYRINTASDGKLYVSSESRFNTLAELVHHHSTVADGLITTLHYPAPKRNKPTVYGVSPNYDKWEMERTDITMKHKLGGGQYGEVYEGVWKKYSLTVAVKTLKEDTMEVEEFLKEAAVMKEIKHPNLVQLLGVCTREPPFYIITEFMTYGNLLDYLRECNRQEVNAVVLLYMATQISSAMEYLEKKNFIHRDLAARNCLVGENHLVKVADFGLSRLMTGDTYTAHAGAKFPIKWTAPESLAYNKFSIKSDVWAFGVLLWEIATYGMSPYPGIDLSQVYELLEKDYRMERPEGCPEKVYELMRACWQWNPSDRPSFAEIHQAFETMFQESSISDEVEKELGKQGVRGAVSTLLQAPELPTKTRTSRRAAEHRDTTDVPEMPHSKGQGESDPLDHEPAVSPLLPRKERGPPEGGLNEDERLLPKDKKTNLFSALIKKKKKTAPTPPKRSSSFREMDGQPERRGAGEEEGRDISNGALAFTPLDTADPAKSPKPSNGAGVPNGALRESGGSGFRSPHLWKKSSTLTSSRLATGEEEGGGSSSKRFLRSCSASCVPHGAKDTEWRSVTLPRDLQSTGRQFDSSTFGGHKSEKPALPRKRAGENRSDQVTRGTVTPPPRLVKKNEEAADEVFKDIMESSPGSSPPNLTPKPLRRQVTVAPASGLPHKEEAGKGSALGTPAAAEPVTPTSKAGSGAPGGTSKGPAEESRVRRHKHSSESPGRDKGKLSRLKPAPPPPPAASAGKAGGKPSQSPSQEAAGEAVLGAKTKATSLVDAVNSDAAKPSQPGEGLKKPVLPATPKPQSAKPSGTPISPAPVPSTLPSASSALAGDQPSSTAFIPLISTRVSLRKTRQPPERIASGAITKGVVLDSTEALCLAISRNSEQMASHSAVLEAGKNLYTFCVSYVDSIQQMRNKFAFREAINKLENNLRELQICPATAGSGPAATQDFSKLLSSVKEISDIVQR
Chain of Tyrosine-protein kinase ABL1 (Homo sapiens) + Ras and Rab interactor 1 (Homo sapiens) (Q13671 whole entry, looked up): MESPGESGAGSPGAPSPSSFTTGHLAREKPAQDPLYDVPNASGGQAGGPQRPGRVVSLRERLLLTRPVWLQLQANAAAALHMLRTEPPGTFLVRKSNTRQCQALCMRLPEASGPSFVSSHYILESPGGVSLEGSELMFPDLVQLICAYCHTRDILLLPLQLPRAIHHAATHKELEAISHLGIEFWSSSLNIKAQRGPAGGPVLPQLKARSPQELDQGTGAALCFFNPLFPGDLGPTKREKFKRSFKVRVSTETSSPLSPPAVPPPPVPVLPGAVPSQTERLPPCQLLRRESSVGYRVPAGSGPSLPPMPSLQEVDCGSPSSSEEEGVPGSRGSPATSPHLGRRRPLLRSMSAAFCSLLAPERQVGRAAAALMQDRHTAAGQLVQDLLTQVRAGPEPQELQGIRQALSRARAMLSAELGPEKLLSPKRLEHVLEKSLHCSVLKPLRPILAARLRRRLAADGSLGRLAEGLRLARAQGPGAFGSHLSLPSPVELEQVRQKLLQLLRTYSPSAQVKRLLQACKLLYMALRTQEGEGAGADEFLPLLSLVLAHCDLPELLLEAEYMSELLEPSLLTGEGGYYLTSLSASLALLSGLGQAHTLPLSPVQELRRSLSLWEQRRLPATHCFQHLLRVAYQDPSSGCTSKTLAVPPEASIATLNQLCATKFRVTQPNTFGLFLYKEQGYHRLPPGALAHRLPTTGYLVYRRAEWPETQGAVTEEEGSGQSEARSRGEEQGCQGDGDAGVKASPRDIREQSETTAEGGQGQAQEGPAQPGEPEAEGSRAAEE

The assay has as its target Tyrosine-protein kinase ABL1 (Homo sapiens) + Ras and Rab interactor 1 (Homo sapiens) (UniProt P00519+Q13671). Put plainly: disruptors of human Abl and Rin1 association – biochemical, TR-FRET, confirmation (AID 602124). The settings on record: TR-FRET Rin1-Abl binding, purified proteins; at 7.35 µM; active compounds read high. (In general: In TR-FRET formats the signal depends on donor and acceptor labels being close together.)
Broadly, the inhibition is the change of the read-out against control, counted positive when it falls. Consider `CSCCC(c1nnnn1C(C)(C)C)N1CCC(n2c(=O)[nH]c3ccccc32)CC1` (stereo unspecified), for which the inhibition is 16.5% (active).

The values are drawn from PubChem BioAssay AID602124 (The Scripps Research Institute Molecular Screening Center, 2011).
